Test results taken from the supplement of paper PMC8728848.
The entries come from a sample that favours the strongest signals as a whole.

What was measured:
Test in all cases: glycan array binding signal (z-score within array); higher = stronger binding
Conditions in all cases: glycan notation: IUPAC condensed, linker removed
[1] = target: Fuc(a1-2)Gal
In short: (§1)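 Glycan array data came from 3228 arrays in the Consortium for Functional Glycomics database, and only arrays with an available protein sequence were kept. Glycan names were put into IUPAC-condensed notation, and columns mapping to the same glycan were averaged. The binding signal is a within-array Z-score, averaged across arrays of one protein sequence run at different concentrations or buffers and across linkers. A negative Z-score can be read as non-binding.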

[2] = target: Fuc(a1-2)Gal(b1-3)GlcNAc(b1-3)GalNAc
In short: as §1

[3] = target: Fuc(a1-2)Gal(b1-4)GlcNAc(b1-3)[Fuc(a1-3)[Gal(b1-4)]GlcNAc(b1-6)]Gal(b1-4)Glc
In short: as §1

[4] = target: Fuc(a1-2)[Gal(a1-3)]Gal(b1-4)Glc
In short: as §1

[5] = target: Fuc(a1-2)[GalNAc(a1-3)]Gal
In short: as §1

[6] = target: Fuc(a1-2)[GalNAc(a1-3)]Gal(b1-3)GlcNAc(b1-2)Man(a1-3)[Fuc(a1-2)[GalNAc(a1-3)]Gal(b1-3)GlcNAc(b1-2)Man(a1-6)]Man(b1-4)GlcNAc(b1-4)[Fuc(a1-6)]GlcNAc
In short: as §1

[7] = target: Fuc(a1-2)[GalNAc(a1-3)]Gal(b1-4)GlcNAc(b1-2)Man(a1-3)[Fuc(a1-2)[GalNAc(a1-3)]Gal(b1-4)GlcNAc(b1-2)Man(a1-6)]Man(b1-4)GlcNAc(b1-4)[Fuc(a1-6)]GlcNAc
In short: as §1

[8] = target: Fuc(a1-2)[GalNAc(a1-3)]Gal(b1-4)[Fuc(a1-3)]GlcNAc
In short: as §1

[9] = target: Fuc(a1-2)[GalNAc(a1-3)]Gal(b1-4)[Fuc(a1-3)]GlcNAc(b1-3)GalNAc
In short: as §1

[10] = target: Fuc(a1-3)[GalNAc(b1-4)]GlcNAc
In short: as §1

[11] = target: Gal(a1-3)Gal(b1-3)GlcNAc(b1-2)Man
In short: as §1

[12] = target: Gal(a1-3)Gal(b1-3)GlcNAc(b1-6)GalNAc
In short: as §1

[13] = target: Gal(a1-3)Gal(b1-4)[Fuc(a1-3)]GlcNAc
In short: as §1

[14] = target: Gal(a1-3)GalNAc
In short: as §1

[15] = target: Gal(a1-3)[Gal(a1-4)]Gal(b1-4)GlcNAc
In short: as §1

[16] = target: Gal(a1-4)Gal(b1-4)Glc
In short: as §1

[17] = target: Gal(b1-3)GalNAc(a1-3)[Fuc(a1-2)]Gal(b1-4)Glc
In short: as §1

[18] = target: Gal(b1-3)GalNAc(b1-4)Gal(b1-4)Glc
In short: as §1

[19] = target: Gal(b1-3)GlcNAc(b1-3)Gal(b1-3)GlcNAc
In short: as §1

[20] = target: Gal(b1-3)GlcNAc(b1-3)Gal(b1-4)GlcNAc(b1-3)Gal(b1-4)GlcNAc(b1-2)[Gal(b1-3)GlcNAc(b1-3)Gal(b1-4)GlcNAc(b1-3)Gal(b1-4)GlcNAc(b1-6)]Man(a1-6)[Gal(b1-3)GlcNAc(b1-3)Gal(b1-4)GlcNAc(b1-3)Gal(b1-4)GlcNAc(b1-2)Man(a1-3)]Man(b1-4)GlcNAc(b1-4)[Fuc(a1-6)]GlcNAc
In short: as §1

[21] = target: Gal(b1-3)GlcNAc(b1-6)Gal(b1-4)GlcNAc
In short: as §1

[22] = target: Gal(b1-4)Glc6S
In short: as §1

[23] = target: Gal(b1-4)GlcNAc(b1-2)Man(a1-3)[Gal(b1-4)GlcNAc(b1-2)Man(a1-6)][Gal(b1-4)GlcNAc(b1-4)]Man(b1-4)GlcNAc(b1-4)[Fuc(a1-6)]GlcNAc
In short: as §1

[24] = target: Gal(b1-4)GlcNAc(b1-6)Gal(b1-4)GlcNAc
In short: as §1

[25] = target: Gal3S(b1-4)[Fuc(a1-3)]Glc6S
In short: as §1

[26] = target: Gal6P(b1-4)GlcNAc
In short: as §1

[27] = target: Gal6S(b1-3)GlcNAc
In short: as §1

[28] = target: Gal6S(b1-4)Glc
In short: as §1

[29] = target: GalNAc(a1-3)GalNAc
In short: as §1

[30] = target: GalNAc(b1-3)Gal(a1-4)Gal(b1-4)GlcNAc
In short: as §1

[31] = target: GalNAc(b1-4)GlcNAc
In short: as §1

[32] = target: GlcA(b1-3)GlcNAc
In short: as §1

[33] = target: GlcNAc(a1-3)Gal(b1-4)GlcNAc
In short: as §1

[34] = target: GlcNAc(b1-3)Gal(b1-4)GlcNAc(b1-3)Gal(b1-4)GlcNAc(b1-2)Man(a1-3)[GlcNAc(b1-3)Gal(b1-4)GlcNAc(b1-3)Gal(b1-4)GlcNAc(b1-2)Man(a1-6)]Man(b1-4)GlcNAc(b1-4)GlcNAc
In short: as §1

[35] = target: GlcNAc(b1-3)Gal(b1-4)GlcNAc(b1-3)Gal(b1-4)GlcNAc(b1-3)Gal(b1-4)GlcNAc(b1-2)Man(a1-3)[GlcNAc(b1-3)Gal(b1-4)GlcNAc(b1-3)Gal(b1-4)GlcNAc(b1-3)Gal(b1-4)GlcNAc(b1-2)Man(a1-6)]Man(b1-4)GlcNAc(b1-4)GlcNAc
In short: as §1

[36] = target: GlcNAc(b1-4)[GlcNAc(b1-6)]GalNAc
In short: as §1

[37] = target: GlcNAc(b1-6)GalNAc
In short: as §1

[38] = target: Neu5Ac(a2-3)Gal(b1-3)GlcNAc(b1-2)Man(a1-3)[GlcNAc(b1-4)][Neu5Ac(a2-3)Gal(b1-3)GlcNAc(b1-2)Man(a1-6)]Man(b1-4)GlcNAc(b1-4)GlcNAc
In short: as §1

[39] = target: Neu5Ac(a2-3)Gal(b1-4)GlcNAc(b1-2)[Neu5Ac(a2-3)Gal(b1-4)GlcNAc(b1-6)]Man(a1-6)[Neu5Ac(a2-3)Gal(b1-4)GlcNAc(b1-2)Man(a1-3)][GlcNAc(b1-4)]Man(b1-4)GlcNAc(b1-4)GlcNAc
In short: as §1

[40] = target: Neu5Ac(a2-3)Gal(b1-4)GlcNAc(b1-3)Gal(b1-4)GlcNAc(b1-3)Gal(b1-4)GlcNAc
In short: as §1

[41] = target: Neu5Ac(a2-3)Gal(b1-4)GlcNAc(b1-3)Gal(b1-4)[Fuc(a1-3)]GlcNAc
In short: as §1

[42] = target: Neu5Ac(a2-3)Gal(b1-4)[Fuc(a1-3)]GlcNAc(b1-6)[Neu5Ac(a2-3)Gal(b1-3)]GalNAc
In short: as §1

[43] = target: Neu5Ac(a2-3)[GalNAc(b1-4)]Gal(b1-4)GlcNAc
In short: as §1

[44] = target: Neu5Ac(a2-6)Gal(b1-4)GlcNAc(b1-2)Man(a1-3)[Neu5Ac(a2-6)Gal(b1-4)GlcNAc(b1-2)Man(a1-6)]Man(b1-4)GlcNAc(b1-4)GlcNAc
In short: as §1

[45] = target: Neu5Ac(b2-6)Gal(b1-4)GlcNAc
In short: as §1

[46] = target: Neu5Ac9Ac(a2-6)Gal(b1-4)GlcNAc
In short: as §1

B1: AT3G09350(27) (Arabidopsis thaliana), Q84J81 (protein)
chain: MAKDGPNWDGLLKWSLSHADGTRPTRQLSEEDRKWFMEAMQSQTVDVVKRMKEITLVMQTPEQVLVEHGVTPEDIQDLLDELQEHVESIDMANDLHSIGGLVPLLSFLKNSHANIRAKAADVVSTIVQNNPRSQELVMETNALESLLSNFTSDTDIHARTQALGAISSLIRHNKPGVTAFKLANGYAGLRDALASDSVRFQRKALNLLQYLLQEDDSDRSIATGLGFPRVMMHLASSDDAEIREAALRGLLELSREKNDGSSSIDKSDEKLRQLLEERIKGITLMSQEDLETVKEERQLVDLLWSICYNEPSSLREKGLVVLPGEDALPPDVASKLFEPPLRASAANRNATEKKDEPMKLLGP
[1]
  glycan array binding signal (z-score): -0.113
[2]
  glycan array binding signal (z-score): 0.676
[3]
  glycan array binding signal (z-score): -0.595
[4]
  glycan array binding signal (z-score): 2.16
[5]
  glycan array binding signal (z-score): -0.506
[6]
  glycan array binding signal (z-score): -0.677
[7]
  glycan array binding signal (z-score): 0.007
[8]
  glycan array binding signal (z-score): 0.498
[9]
  glycan array binding signal (z-score): 5.85
[10]
  glycan array binding signal (z-score): 3.56
[11]
  glycan array binding signal (z-score): 0.248
[12]
  glycan array binding signal (z-score): -0.449
[13]
  glycan array binding signal (z-score): -0.122
[14]
  glycan array binding signal (z-score): 2.5
[15]
  glycan array binding signal (z-score): 8.94
[16]
  glycan array binding signal (z-score): 2.11
[17]
  glycan array binding signal (z-score): -0.346
[18]
  glycan array binding signal (z-score): 1.91
[19]
  glycan array binding signal (z-score): -0.089
[20]
  glycan array binding signal (z-score): -0.059
[21]
  glycan array binding signal (z-score): 3.05
[22]
  glycan array binding signal (z-score): 0.57
[23]
  glycan array binding signal (z-score): -0.391
[24]
  glycan array binding signal (z-score): 3.1
[25]
  glycan array binding signal (z-score): -0.174
[26]
  glycan array binding signal (z-score): -0.424
[27]
  glycan array binding signal (z-score): -0.146
[28]
  glycan array binding signal (z-score): -0.106
[29]
  glycan array binding signal (z-score): -0.182
[30]
  glycan array binding signal (z-score): 4.3
[31]
  glycan array binding signal (z-score): 7.59
[32]
  glycan array binding signal (z-score): -0.957
[33]
  glycan array binding signal (z-score): -0.46
[34]
  glycan array binding signal (z-score): 0.28
[35]
  glycan array binding signal (z-score): 0.057
[36]
  glycan array binding signal (z-score): -0.008
[37]
  glycan array binding signal (z-score): 0.847
[38]
  glycan array binding signal (z-score): -0.8
[39]
  glycan array binding signal (z-score): -0.435
[40]
  glycan array binding signal (z-score): 0.446
[41]
  glycan array binding signal (z-score): -0.305
[42]
  glycan array binding signal (z-score): 0.415
[43]
  glycan array binding signal (z-score): -0.121
[44]
  glycan array binding signal (z-score): 0.535
[45]
  glycan array binding signal (z-score): 0.639
[46]
  glycan array binding signal (z-score): -0.732
